Source: PubChem BioAssay AID1159580 (chemical genetic matrix, 2015)
Where “and” joins values, the source holds several entries; their conditions need not be identical. Identical values can stand only once. The whole screen tested about 5,500 compounds, of which about 2,000 (36%) were called active. Roughly 18% stayed inconclusive and do not appear here. Cut-off read from the data, not from the text of the source: active = normalized growth mostly below about 0.91 (no sharp cut-off); inconclusive = no clear call, values can overlap the other calls; inactive = mostly above about 0.92. The list shows a part of the results.

Assay: chemical genetic growth profiling, strain panel (AID 1159580);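 note: tested at 20 µM; growth read once vehicle control cultures reached saturation at 30 °C; 1 = growth at the plate median or of vehicle wells; lower values mean less growth of the strain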
Conditions: S. cerevisiae deletion strains, growth OD

Measured: normalized growth

CN(C)C(=O)Oc1cccc([N+](C)(C)C)c1
inactive: locus YAL021C, strain ccr4, stronger effect = lower value 0.987 | locus YAL026C, strain drs2, stronger effect = lower value 1 | locus YAL030W, strain snc1, stronger effect = lower value 1 | locus YAL040C, strain CLN3, stronger effect = lower value 1 | locus YBL061C, strain skt5, stronger effect = lower value 1.01 | locus YBR009C, strain hhf1, stronger effect = lower value 1 | locus YBR021W, strain FUR4, stronger effect = lower value 0.992 | locus YBR023C, strain chs3, stronger effect = lower value 0.988 | locus YBR171W, strain sec66, stronger effect = lower value 0.992 | locus YBR229C, strain ROT2, stronger effect = lower value 0.985 | locus YBR231C, strain swc5, stronger effect = lower value 0.988 | locus YBR279W, strain paf1, stronger effect = lower value 1 | locus YCL011C, strain gbp2, stronger effect = lower value 0.996 | locus YCL016C, strain dcc1, stronger effect = lower value 0.992 | locus YCL029C, strain bik1, stronger effect = lower value 0.978 | locus YCL061C, strain MRC1 (second series), stronger effect = lower value 1 | locus YCL061C, strain MRC1, stronger effect = lower value 0.996 | locus YCL069W, strain vba3, stronger effect = lower value 1 | locus YCR088W, strain abp1, stronger effect = lower value 0.99 | locus YDL005C, strain med2, stronger effect = lower value 0.983 | locus YDL035C, strain GPR1, stronger effect = lower value 0.997 | locus YDL040C, strain nat1, stronger effect = lower value 0.992 | locus YDL074C, strain BRE1, stronger effect = lower value 1.05 | locus YDL101C, strain DUN1, stronger effect = lower value 0.986 | locus YDL134C, strain PPH21, stronger effect = lower value 0.987 | locus YDL185W, strain tfp1, stronger effect = lower value 0.98 | locus YDL192W, strain arf1, stronger effect = lower value 0.98 | locus YDR001C, strain nth1, stronger effect = lower value 0.998 | locus YDR069C, strain doa4, stronger effect = lower value 0.978 | locus YDR101C, strain arx1, stronger effect = lower value 0.977 | locus YDR137W, strain rgp1, stronger effect = lower value 1.01 | locus YDR150W, strain NUM1, stronger effect = lower value 1 | locus YDR159W, strain sac3, stronger effect = lower value 0.978 | locus YDR162C, strain NBP2, stronger effect = lower value 0.999 | locus YDR195W, strain ref2 1.01 | locus YDR297W, strain sur2, stronger effect = lower value 0.996 | locus YDR318W, strain mcm21, stronger effect = lower value 0.98 | locus YDR334W, strain swr1, stronger effect = lower value 1 | locus YDR335W, strain msn5, stronger effect = lower value 1.01 | locus YDR363W, strain ESC2, stronger effect = lower value 1.04 | locus YDR388W, stronger effect = lower value 0.986 | locus YDR392W, strain spt3, stronger effect = lower value 0.996 | locus YDR502C, strain sam2, stronger effect = lower value 0.977 | locus YEL003W, strain gim4, stronger effect = lower value 1.01 | locus YEL037C, strain rad23, stronger effect = lower value 0.998 | locus YEL061C, strain CIN8 (second series), stronger effect = lower value 1 | locus YEL061C, strain CIN8, stronger effect = lower value 0.994 | locus YER002W, strain NOP16, stronger effect = lower value 1.01 | locus YER015W, strain faa2, stronger effect = lower value 1 | locus YER016W, strain bim1, stronger effect = lower value 1.01 | locus YER110C, stronger effect = lower value 0.991 | locus YER111C, strain swi4, stronger effect = lower value 1.02 | locus YER155C, strain BEM2 (second series), stronger effect = lower value 1.01 | locus YER155C, strain BEM2, stronger effect = lower value 0.974 | locus YER167W, strain BCK2, stronger effect = lower value 0.987 | locus YFR010W, strain ubp6, stronger effect = lower value 0.996 | locus YGL078C, strain dbp3, stronger effect = lower value 0.983 | locus YGL086W, strain mad1, stronger effect = lower value 0.997 | locus YGL167C, strain pmr1, stronger effect = lower value 1.07 | locus YGL173C, strain kem1, stronger effect = lower value 1.01 | locus YGL227W, strain vid30, stronger effect = lower value 0.992 | locus YGL240W, strain doc1, stronger effect = lower value 0.986 | locus YGL248W, strain PDE1, stronger effect = lower value 0.993 | locus YGL253W, strain hxk2, stronger effect = lower value 1.01 | locus YGR135W, strain pre9, stronger effect = lower value 0.981 | locus YGR229C, strain SMI1, stronger effect = lower value 1.02 and 1.01 | locus YGR252W, strain gcn5, stronger effect = lower value 1.06 | locus YHR013C, strain ard1, stronger effect = lower value 1.02 | locus YHR027C, strain rpn1, stronger effect = lower value 0.99 | locus YHR030C, strain SLT2, stronger effect = lower value 0.992 and 0.979 | locus YHR079C, strain IRE1 (second series), stronger effect = lower value 0.979 | locus YHR079C, strain IRE1, stronger effect = lower value 0.961 | locus YHR094C, strain hxt1, stronger effect = lower value 0.989 | locus YHR129C, strain ARP1, stronger effect = lower value 0.989 | locus YHR142W, strain chs7, stronger effect = lower value 1.03 | locus YHR200W, strain rpn10, stronger effect = lower value 0.981 | locus YIL066C, strain RNR3, stronger effect = lower value 0.996 | locus YIL073C, strain SPO22, stronger effect = lower value 0.965 | locus YIL125W, strain kgd1, stronger effect = lower value 0.998 | locus YIR030C, strain dcg1, stronger effect = lower value 0.983 | locus YJL092W, strain hpr5, stronger effect = lower value 0.996 | locus YJL095W, strain BCK1 (second series), stronger effect = lower value 0.996 | locus YJL095W, strain BCK1, stronger effect = lower value 1.01 and 0.988 | locus YJL115W, strain asf1, stronger effect = lower value 1 | locus YJL129C, strain trk1, stronger effect = lower value 0.987 | locus YJL134W, strain LCB3, stronger effect = lower value 0.986 | locus YJL154C, strain vps35, stronger effect = lower value 1.01 | locus YJL164C, strain tpk1, stronger effect = lower value 1.01 | locus YJL166W, strain qcr8, stronger effect = lower value 0.999 | locus YJL168C, strain set2, stronger effect = lower value 0.988 | locus YJL187C, strain SWE1 (second series), stronger effect = lower value 0.987 | locus YJL187C, strain SWE1, stronger effect = lower value 0.992 | locus YJR043C, strain POL32, stronger effect = lower value 1.02 | locus YJR066W, strain TOR1, stronger effect = lower value 0.947
